Data: the supplement of paper PMC3334620
In all, about 33,000 sequences were measured (“E-score (-0.5 to 0.5)”: median about -0.056, highest 2% from about 0.38 on). The sample holds the highest values, similar sequences and a random draw of the others, so the mix is not that of the screen.

molecular target: Stb4 (UniProt P50104); assay: PBM E-score (8-mer binding enrichment) (E-score (-0.5 to 0.5)); higher = stronger / more preferred TF binding; conditions: protein concentration: 200 nM; construct: GST-DNA-binding domain
Procedure: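 Universal 'all 10-mer' protein binding microarrays (Agilent AMADID 015681) probed with GST-tagged S. cerevisiae TFs (full-length or DBD) made by in vitro transcription/translation (PURExpress), about 100-200 nM. Bound TF was detected with fluorescent anti-GST. Each ungapped 8-mer (which stands for itself and its reverse complement) is scored by the PBM enrichment score (E-score), a modified Wilcoxon-Mann-Whitney statistic from -0.5 to +0.5, computed with the Universal PBM Analysis Suite. Scale: above 0.35 generally sequence-specific binding.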

UniProt P50104, sequence (P50104 whole entry, the tested form may be a part): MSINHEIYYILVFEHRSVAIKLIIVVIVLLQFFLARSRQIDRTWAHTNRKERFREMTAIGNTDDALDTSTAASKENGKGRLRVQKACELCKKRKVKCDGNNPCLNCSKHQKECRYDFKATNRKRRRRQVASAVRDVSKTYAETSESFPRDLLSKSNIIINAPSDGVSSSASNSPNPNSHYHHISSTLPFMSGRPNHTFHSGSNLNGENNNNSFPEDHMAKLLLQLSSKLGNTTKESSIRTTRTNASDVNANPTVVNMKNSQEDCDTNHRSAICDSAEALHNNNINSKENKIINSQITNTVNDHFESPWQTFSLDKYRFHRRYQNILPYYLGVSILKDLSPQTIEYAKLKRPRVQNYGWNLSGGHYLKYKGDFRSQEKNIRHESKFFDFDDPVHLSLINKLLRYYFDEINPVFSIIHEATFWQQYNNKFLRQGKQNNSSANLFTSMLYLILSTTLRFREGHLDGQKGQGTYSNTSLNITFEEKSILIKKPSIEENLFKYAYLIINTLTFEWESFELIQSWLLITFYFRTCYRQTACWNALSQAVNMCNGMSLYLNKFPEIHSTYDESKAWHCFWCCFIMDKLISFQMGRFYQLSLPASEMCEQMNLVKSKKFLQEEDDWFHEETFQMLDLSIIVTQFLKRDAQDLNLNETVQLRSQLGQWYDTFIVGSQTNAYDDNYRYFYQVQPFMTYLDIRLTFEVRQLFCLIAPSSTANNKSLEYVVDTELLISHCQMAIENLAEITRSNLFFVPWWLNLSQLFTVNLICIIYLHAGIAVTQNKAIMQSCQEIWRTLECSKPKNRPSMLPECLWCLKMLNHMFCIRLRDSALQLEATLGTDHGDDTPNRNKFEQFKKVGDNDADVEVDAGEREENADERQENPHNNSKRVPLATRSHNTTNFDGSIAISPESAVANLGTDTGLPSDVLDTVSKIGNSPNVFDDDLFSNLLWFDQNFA

Row | Sequence | PBM E-score
1 | CCCGTCGC | -0.00272
2 | ACCGAGTC | 0.244
3 | CATCGGCA | 0.376
4 | GCACGGGA | 0.305
5 | ACCCGTTA | 0.269
6 | CTACAGTA | -0.139
7 | ATTACCCG | 0.416
8 | ATCCGCAG | 0.285
9 | AAGAGGCA | -0.186
10 | GAGTCCCA | 0.116
11 | CGTGCCAG | -0.186
12 | CAGGGAGA | -0.266
13 | CCAGTGCA | -0.303
14 | ATTGGATA | -0.121
15 | ATCGGATC | 0.43
16 | CACGAGAG | -0.136
17 | TGATATCA | -0.281
18 | AGCATCCG | 0.419
19 | ACACCGGG | 0.213
20 | AGGGTGTA | -0.093
21 | GCATAGCC | -0.0533
22 | ATAGCCGG | 0.353
23 | ACGGAACC | 0.328
24 | GTCAGGAC | -0.21

Row | Sequence | PBM E-score
25 | ATAAGCGA | 0.0555
26 | CATGTTCC | 0.115
27 | GCTCGGGA | 0.464
28 | CGGCTAAA | 0.388
29 | AAATCTAT | -0.00166
30 | GACCCCGA | 0.288
31 | TAAGAGAA | -0.344
32 | ACCCCATC | -0.109
33 | AGATCCCT | -0.226
34 | ACGAGCCG | 0.292
35 | CCGAGGTC | 0.424
36 | TGACCCAA | -0.235
37 | AATCTAAG | -0.107
38 | CTCCCGGA | 0.329
39 | ACGTTCCG | 0.398
40 | CACCCCAC | 0.0245
41 | AATCAGGC | -0.174
42 | ATACCCGC | 0.328
43 | GCACGGAA | 0.327
44 | ATGAAGGG | -0.114
45 | GCGTCGGA | 0.449
46 | GGAGCGGA | 0.26
47 | GGCTCGTA | -0.0188
48 | GGCGTTCA | -0.0303

Row | Sequence | PBM E-score
49 | GTATCCTA | -0.107
50 | CCTATCCC | 0.176
51 | AAGGCTAC | -0.0344
52 | GAATCGGA | 0.38
53 | CCGTCGTA | -0.0259
54 | AAAGTCGC | 0.0621
55 | AGTCAGCC | -0.161
56 | CGGGTAAG | 0.336
57 | ACCCGACC | 0.382
58 | TGAGAGCA | -0.178
59 | AGGGGAGA | -0.0188
60 | CTGCAGTA | -0.353
61 | TATAGACA | -0.192
62 | CTCGGCGC | 0.383
63 | TCGGAACA | 0.479
64 | AGCCGATA | 0.344
65 | TCCCGGGA | 0.409
66 | ACCGAGAA | 0.311
67 | GTATCCGA | 0.487
68 | AATCCGAT | 0.368
69 | TCCGACCA | 0.388
70 | CCCAGACG | -0.17
71 | ATTGGTTC | 0.0474
72 | GATGCTTA | -0.00303

Row | Sequence | PBM E-score
73 | GGTCCCGA | 0.39
74 | ACAGCCGC | 0.105
75 | GCGAACAA | -0.0836
76 | CTTGCCGC | 0.18
77 | AGTCCGGA | 0.332
78 | ACTGATCT | -0.0326
79 | ACCTTCCG | 0.4
80 | CGCCACAA | -0.0226
81 | AGCTCATA | -0.0221
82 | AAGATCCA | -0.0259
83 | CGAGTGAC | -0.0128
84 | AACTCGGC | 0.364
85 | CGGAAGTC | 0.414
86 | AGTTCACA | -0.153
87 | ACGTCGGG | 0.349
88 | ACTGAATG | 0.0782
89 | ATCGGCTG | 0.328
90 | ACCCGAGT | 0.423
91 | GACCGGAA | 0.316
92 | ACGACGTC | -0.148
93 | AATGCCGG | 0.313
94 | CAGCCGAA | 0.392
95 | AAGCCAAA | -0.0671
96 | AACGAATG | -0.142
